Hit rate of the full screen: of about 96,000 compounds, about 19,000 (20%) were called active. The list is a sample of the results. A number with no mark means an inactive call.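 How the source made its calls: active means blocking of liver enzyme CYP2C9 beyond about 50% at 5 µM (limit read from the data); inactive means the rest.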

The target of this test is Cytochrome P450 2C9 (Homo sapiens) (UniProt P11712). As to the kind of experiment: blockers of cytochrome P450 2C9 activity – biochemical, luminescence, ADME assay, primary screen (AID 777). Particulars: CYP2C9 Supersomes, luciferin-H conversion, at 5 µM, active compounds read high.
Cytochrome P450 2C9 (Homo sapiens), sequence (P11712 whole entry, looked up): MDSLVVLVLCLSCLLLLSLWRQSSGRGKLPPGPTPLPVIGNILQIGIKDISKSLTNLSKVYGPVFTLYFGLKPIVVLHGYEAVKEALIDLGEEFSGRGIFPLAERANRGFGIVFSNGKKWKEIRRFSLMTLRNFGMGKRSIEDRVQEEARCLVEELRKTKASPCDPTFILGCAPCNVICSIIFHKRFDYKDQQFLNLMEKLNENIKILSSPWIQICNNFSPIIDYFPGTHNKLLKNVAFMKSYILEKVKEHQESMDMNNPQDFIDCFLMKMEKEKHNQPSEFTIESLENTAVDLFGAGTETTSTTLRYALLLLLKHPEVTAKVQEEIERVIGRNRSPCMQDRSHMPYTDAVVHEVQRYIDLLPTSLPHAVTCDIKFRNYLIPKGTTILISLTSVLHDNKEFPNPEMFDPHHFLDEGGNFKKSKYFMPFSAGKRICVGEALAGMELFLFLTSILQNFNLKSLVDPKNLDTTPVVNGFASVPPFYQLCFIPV
Regarding `Cc1ccsc1-c1nc(CSCC(=O)NCCN2CCCC2)c(C)o1`, the inhibition was 7.3%.
In the case of `O=C(Nc1cccc(-c2nc3ncccc3o2)c1)c1ccco1` it was -2.1%; in that of `Cc1ccc2nc(SC(C)C(=O)NCc3ccco3)[nH]c2c1` (stereo unspecified), 44.2%; in that of `Cc1ccc2nc(/C(C#N)=C\c3ccc(OC(=O)c4cccs4)cc3)[nH]c2c1`, 81.3% (active).
Turning to `CCc1ccccc1NC1c2ccccc2C(=O)N1c1cccnc1` (stereo unspecified), the inhibition is 15.2%.
For `O=C(Nc1nnc(SCc2c(Cl)cccc2Cl)s1)C1CCCO1` (stereo unspecified), the inhibition is -65.7%.
In the case of `Cc1c(C(=O)N2CC(C)OC(C)C2)sc2nc(-c3ccccc3)cn12` (stereo unspecified) it was 1.3%.
For `Cc1noc(C)c1S(=O)(=O)N(CC(=O)Nc1ccc2c(c1)OCCO2)c1ccc(C(C)C)cc1` the value was 72.5% (active); for `C=CCNc1nc(C)nc(OC)n1`, -13.4%.
Turning to `O=C1CC(C(F)(F)C(F)(F)C(F)(F)C(F)(F)F)=Nc2ccccc2N1`, the inhibition is 9%.
`CCOC(=O)C1=C(C)NC(C)=C(C(=O)OCC)C1C1=COCCO1`: the inhibition was 77.4% (active).
Take `COc1ccc(NC(=O)Cn2c(=O)n(Cc3ccco3)c(=O)c3ccccc32)cc1`: the inhibition was 17.1%.
On to `Cc1cc(C)n2nc(C(=O)NC(C)(C)C)nc2n1`, for which the inhibition was -10.2%.
On to `CSc1ccc(S(=O)(=O)NCc2ccc(Cl)cc2)cc1`, for which the inhibition is -49.2%.
In the case of `Cc1ccc(SCC(=O)c2sc(-c3ccccc3)nc2C)cc1`, the inhibition was 83.6% (active).
On to `CCOC(=O)C1=C(C)NC2=C(C(=O)CC(C)(C)C2)C1c1ccsc1` (stereo unspecified), for which the inhibition was 39.8%.
Consider `CCC(C)c1ccc(O)c(/C=N/O)c1` (stereo unspecified), for which the inhibition was 13.7%.
For `COc1ccccc1-c1nnc(SCC(=O)Nc2cc(C)on2)o1`, the inhibition is -64.2%.
Regarding `CCN(CC)S(=O)(=O)c1cccc(C(=O)Nc2ccccc2)c1`, the inhibition is 38.7%.
In the case of `CCOC(=O)c1cc2c(ccn2C)n1CC(=O)N1CCC(C)CC1` it was 29.1%; in that of `O=C(/C=C/c1ccc(Cl)cc1Cl)c1cccnc1`, 14.7%.
For `CC(=O)Nc1cccc(/C(C)=N/NC(=O)c2ccccc2Cl)c1` the value was 0.2%; for `Cn1cccc1Cc1nnc(SCC(=O)NCCc2ccccc2)n1-c1ccc(F)cc1`, 48.3%.
For `CSc1ccccc1-c1nnc(-c2ccc(Cl)cc2)o1` the value was -19.4%; for `O=C(CN1CCOCC1)N1CCCc2c1c(=O)oc1ccc(OCc3ccccc3)cc21`, 72.5% (active).
Consider `O=C(N/N=C/c1ccsc1)c1cc(O)cc(O)c1`, for which the inhibition is 5.4%.
Turning to `CC1=NN(Cc2ccccc2)C(=O)/C1=C/c1ccc(N(C)C)cc1`, the inhibition was 14.4%.
In the case of `Cc1ccc(-n2c(=O)cc(N3CCN(Cc4ccccc4)CC3)[nH]c2=O)cc1`, the inhibition was 22.1%.
For `CCN1CCN(C(=O)c2cc3cc4ccc(OC)cc4nc3s2)CC1` the value was -5.1%; for `O=C(CN1C(=O)NC(Cc2ccccc2)(Cc2ccccc2)C1=O)NCC1CCCCC1`, 55% (active).
In the case of `CCOc1c(OC)cc(C2C(C#N)=C(N)Oc3n[nH]c(-c4ccncc4)c32)cc1OC` (stereo unspecified) it was 20.1%; in that of `Cc1nnc(C)n1/N=C/c1ccc(C(C)C)cc1`, 8.3%; in that of `CCn1cc(C(=O)NCc2ccc(OC)cc2OC)c(=O)c2ccc(C)nc21`, 15.3%.
As for `O=C(O)CC(c1ccccc1)n1cnnn1` (stereo unspecified), the inhibition was -7.7%.
In the case of `Cc1ccc(N2CCN(/N=C/c3cccs3)CC2)cc1` it was -7%.
In the case of `CCCCn1nc(C(=O)N2CCc3ccccc32)c2ccccc2c1=O` it was 41%; in that of `CCOn1c(SC(C)C)nc2ccccc2c1=O`, 17.6%.
In the case of `O=C(/C=C/c1cc2c(cc1Br)OCO2)NCc1ccc(Cl)cc1` it was -6.4%; in that of `O=C(Oc1ccc(-c2nc(-c3ccccn3)no2)cc1)c1ccccc1`, 87.2% (active); in that of `O=C(Nc1cccc2ncccc12)c1ccc(-c2ccc(Cl)cc2Cl)o1`, 5.6%.
As to `CC1(C)Cc2ccccc2-c2nc(CN3CCOCC3)[nH]c(=O)c21`, the inhibition was 15.5%.
For `Cc1noc(C)c1C(=O)Nc1ccccn1` the value was 3.8%; for `CCCCNC(=O)C1CCCNC1=O` (stereo unspecified), -10.4%.
For `COCCn1c(=O)[nH]c2cc(C(=O)NCc3cccnc3)ccc2c1=O` the value was -1.7%; for `O=C(Nc1ccccc1)c1nnsc1S(=O)(=O)c1ccc(Cl)cc1`, 74.9% (active).
For `Cc1nc2c(-c3ccccc3)c(C)[nH]n2c(=O)c1Cl` the value was 43.9%.
With `O=C(COc1ccccc1)Nc1nonc1NC(=O)COc1ccccc1`, the inhibition was 52% (active).
For `CCCCn1c(=S)[nH]c2cc(S(=O)(=O)N3CCCCC3)ccc21` the value was 64.3% (active); for `Cc1nc(NC(=O)C23CCC(C)(C(=O)O2)C3(C)C)sc1C` (stereo unspecified), -3.9%; for `Cc1ccnc(N2CCN(C(=O)CSc3nc4ccccc4nc3N3CCCCC3)CC2)c1`, 98.5% (active).
In the case of `CCNC(=S)N1CCN(C(=O)c2ccco2)CC1` it was 1.2%.
Take `O=C(COc1ncnc2c(Cl)cc(Cl)cc12)N1CCN(S(=O)(=O)c2ccccc2)CC1`: the inhibition was -7.6%.
For `CC(C)OCCCNC(=O)C1CC(=O)N(C2CCCCCCC2)C1` (stereo unspecified) the value was -4.2%; for `O=C(OCC(=O)c1cccs1)C1=COCCO1`, 0.5%; for `C=C(C)CSc1nc(N)c2c3c(sc2n1)CCC3`, 51.5% (active).
In the case of `CSc1nsc(SC)c1NC(=O)OC1CCCCC1` it was 21.9%; in that of `O=C(Nc1ccccc1)c1ccc2nsnc2c1`, 7.6%.
For `Cc1noc(C)c1S(=O)(=O)Nc1ccc(C(=O)O)cc1` the value was 1.8%; for `CCOc1cc(S(=O)(=O)NCc2ccc3c(c2)OCO3)ccc1F`, 61% (active).
On to `Cc1nc(NCc2ccccc2)c(C(N)=O)c2c1COC(C)(C)C2`, for which the inhibition was 2.7%.
For the molecule `Nc1nc(SCc2ccccc2Cl)n[nH]1`, the inhibition is -6.7%.
In the case of `Cc1cnc(NC(=O)CSc2c(Cl)cccc2Cl)s1` it was 1.4%; in that of `COc1ccccc1N1CCN(C(=O)c2cn(-c3ccccc3)nc2-c2cccnc2)CC1`, 92% (active); in that of `O=C(Nc1cccc(C(=O)N2CCCC2)c1)c1ccccc1`, 31.3%.
With `CCOC(=O)c1sc2nc(SC)nc(-c3ccccc3)c2c1N`, the inhibition is 13.3%.
For `Cc1ccc2c(c1)N(CC(=O)N1CCCc3ccccc31)C(=O)C(C)O2` (stereo unspecified) the value was 22%; for `CCOC(=O)N1CCN(c2c(NCCCN3CCCC(C)C3)c(=O)c2=O)CC1` (stereo unspecified), 18.1%.
In the case of `CC(=O)Nc1ccc(NC(=O)CN2CCCC(C)C2)c(Cl)c1` (stereo unspecified) it was 18.3%; in that of `Cc1ccc(-c2noc(CSc3nnc(-c4ccccc4)n3C)n2)cc1`, 88.3% (active).
For `O=C(O)CCCCc1nc2ccccc2s1` the value was 2.4%; for `Cc1ccc(S(=O)(=O)N2CCC(C(=O)N[C@@H](C)C(=O)NCCc3ccccc3)CC2)cc1`, -25.2%; for `COCC(=O)Nc1ccc(Br)cc1`, -12.9%.
In the case of `ONC(=Nc1ccccc1)c1ccccc1Cl`, the inhibition was 2.1%.
`CCN(CC)c1ccc(/C=N/Nc2nc(C)cc(=O)[nH]2)cc1`: the inhibition is -21.5%.
In the case of `CN(C)CCCn1c(N)c(C#N)c2nc(C#N)c(C#N)nc21` it was -11.9%; in that of `O=C(CNS(=O)(=O)c1cccc(C(F)(F)F)c1)Nc1ccccc1F`, -19.7%.
For `c1cc(-c2nn[nH]n2)ccc1CN1CCCCC1` the value was -10.5%; for `CCCCCOC(=O)C1=C(C)Nc2nnnn2C1c1ccc(OC)c(OC)c1OC` (stereo unspecified), 56.5% (active); for `CN(C)/C=C(\C#N)C(=O)c1cccnc1Oc1cccc(F)c1`, 12.2%.
For the molecule `O=C(Nc1ccccc1N1CCCCC1)c1cccc(F)c1`, the inhibition was 1.2%.
Take `COc1ccc(-c2nc3n(c2Br)CCC3)cc1`: the inhibition was 2.9%.
For the molecule `CSc1ccc(NC(=O)N2CC(C)OC(C)C2)cc1` (stereo unspecified), the inhibition was 2.1%.
For `CCOC(=O)c1sc(C)c2c1NC(C)(c1cccc3ccccc13)NC2=O` (stereo unspecified), the inhibition is 100% (active).
Consider `CC(C)C(NC(=O)OCc1ccccc1)C(=O)OCC(=O)N1C(C)CCCC1C` (stereo unspecified), for which the inhibition is 1.2%.
For `CCSC(C)CC1C/C(=N/O)c2c(C)noc2C1` (stereo unspecified) the value was 61.3% (active).
In the case of `CCOc1ccc(Nc2oc(Cc3ccccc3)nc2C#N)cc1` it was 78.1% (active); in that of `CNC(=O)Nc1cc(C(C)(C)C)no1`, 7.8%.
For `CC(C)C[C@@H](N)c1nnc(SCC(=O)c2ccc(Cl)cc2)o1` the value was 49.8%; for `CCN1CCCC1CNC(=O)c1cc2c(=O)n(C)c3ccccc3c2n1C` (stereo unspecified), 8.3%; for `CC1CN(C(=O)c2ccc3c(c2)OCO3)OC(c2ccccc2)O1` (stereo unspecified), 35%.
Consider `CCOc1ccc(CCNC(=O)C2CCN(c3ccc(N4CCOCC4)nn3)CC2)cc1OCC`, for which the inhibition was 14%.
In the case of `COc1ccc(-c2nnco2)cc1OC` it was -14.9%; in that of `COc1cc(C(=O)NC(=S)NCc2ccco2)cc(OC)c1OC`, 18.9%.
In the case of `CCCCC(CC)C(=O)Nc1ccc(Cl)cn1` (stereo unspecified) it was 7.6%.
`O=C1C=C(c2ccc(Cl)cc2)C(=O)N1Nc1ccccc1`: the inhibition was 45.5%.
In the case of `CC(C)c1nc2ccc(C(=O)O)cc2[nH]1` it was 5.8%.

One may read the inhibition as the change of the read-out against control, counted positive when it falls.

The values above are taken from PubChem BioAssay AID777 (Sanford-Burnham Center for Chemical Genomics, 2007).
